# Results: PubChem BioAssay
# Calls of active or inactive are those of the source. Unless noted, no rule for the calls is given here.
# Columns and labels:
# [1] = anti-His antibody binders, primary screen, artefact control for SMM control protein annotation, biochemical, small-molecule microarray, 635 nm fluorescence (AID 1128); settings: anti-His Alexa647 antibody binding, higher = more signal;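 also: score merges feature fluorescence with signal-to-noise for each printed compound spot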
# [2] = tested on: Human papillomavirus type 1a E7 protein (residues 1-88); assay: HPV1a E7 small-molecule binders, primary screen, biochemical, small-molecule microarray, residues 1-88, 635 nm (AID 1129); settings: small-molecule microarray binding, fluorescence 635 nm; higher = more signal
# [3] = target: Focal adhesion kinase 1 (Homo sapiens) (UniProt Q05397); assay: small-molecule microarray binders of FAK, primary screen, biochemical, 635/667 nm fluorescence, BSA, DTT (AID 1130); settings: PTK2 binding, 635 nm fluorescence, higher = more signal;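 also: composite of spot emission at 667 nm and signal to noise over triplicate slides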
# [4] = tested on: Fibrinogen (Alexa647-labelled); assay: fibrinogen binders on compound microarrays, profiling panel, artefact control for SMM control-protein annotation, biochemical, small-molecule microarray, 635/667 nm fluorescence (AID 1131); settings: fibrinogen-A647 binding fluorescence, higher = more signal;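 also: z-score merges 667 nm fluorescence with per-spot signal-to-noise over triplicate slides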
# [5] = target: Follistatin (Homo sapiens) (UniProt P19883); assay: follistatin binders on small-molecule microarrays, primary screen, biochemical, small-molecule microarray, 635/667 nm fluorescence (AID 1132); settings: FST binding, 635 nm fluorescence, higher = more signal
# [6] = target: Fibroblast growth factor 2 (Homo sapiens) (UniProt P09038); assay: FGF2 binders on small-molecule microarrays, primary screen, biochemical, small-molecule microarray, 635/667 nm fluorescence (AID 1133); settings: small-molecule microarray binding, FGF2, fluorescence 635/667; higher = more signal
# [7] = mitochondrial membrane potential change in A549 cells, profiling panel, cell-based, JC-1 fluorescence, basal, 24 h, 100 nL (AID 1138); settings: higher = more signal;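 also: A549 lung adenocarcinoma cells under basal conditions with no added stimulus; test concentration not given here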
# Lefty1 = Lefty1 binders on small-molecule microarrays, primary screen, biochemical, small-molecule microarray, 635/667 nm fluorescence (AID 1139); settings: small-molecule microarray binding, fluorescence 635/667; higher = more signal
# [8] = tested on: wheat germ agglutinin (Triticum aestivum), Alexa647-labelled; assay: wheat germ agglutinin binders on compound microarrays, profiling panel, artefact control for SMM control-protein annotation, biochemical, small-molecule microarray, 635/667 nm fluorescence (AID 1140); settings: WGA-A647 binding, 635 nm fluorescence, higher = more signal;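 also: score merges 667 nm feature emission with signal to noise over triplicate slides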
# [9] = target: Luciferin 4-monooxygenase (Photinus pyralis) (UniProt P08659); assay: firefly luciferase enzyme inhibitors, primary screen, biochemical, luminescence, purified enzyme, 2006 set (AID 1141); settings: SteadyGlo luminescence, 30 min, higher = more signal, called active from +8 up or from −8 down;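 also: cell-free assay with purified firefly luciferase at 100 ng per well in PBS; test concentration not given here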
# [10] = tested on: Wnt5a (protein binding on small-molecule microarray); assay: Wnt5a binders on small-molecule microarray, primary screen, biophysical, 635/667 nm fluorescence (AID 1142); settings: 635 nm fluorescence, higher = more signal;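 also: fluorescence read at 667 nm with signal to noise per printed feature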
# [11] = cell viability in Huh7 cells, primary screen, cytotoxicity control for HCV replication inhibitor project, CellTiter-Glo luminescence, basal, 48 h (AID 1143); settings: Huh7 HCV replicon, higher = more signal, called active from +8 up or from −8 down;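 also: Huh7 hepatoma cells carrying a hepatitis C replication reporter with no stimulus; test concentration not given here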
# [12] = P. aeruginosa biofilm formation inhibitors, primary screen, PAO1 strain, BacTiter-Glo luminescence, LB-PBS (AID 1144); settings: 12 h, higher = more signal
# [13] = CREB reporter modulators without forskolin, primary screen, cell-based, PC12, CRE-LacZ reporter, unstimulated (AID 1145); settings: no forskolin, luminescence, 4.5 h, higher = more signal, called active from +8 up or from −8 down
# [14] = CREB reporter modulators under forskolin, primary screen, cell-based, PC12, CRE-LacZ reporter, forskolin-stimulated (AID 1146); settings: luminescence, 4.5 h, higher = more signal, called active from +8 up or from −8 down;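 also: PC12 cells with 6xCRE LacZ reporter stimulated by forskolin 10 µM; beta-galactosidase reporter signal reflecting CREB driven transcription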
# [15] = target: Streptavidin (Streptomyces avidinii) (UniProt P22629); assay: streptavidin binders on small-molecule microarray, primary screen, artefact control for SMM compound annotation, biophysical, 635/667 nm fluorescence (AID 1147); settings: streptavidin binding, higher = more signal;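 also: signal reflects streptavidin binding to arrayed compounds as a control protein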
# [16] = small-molecule binders of probe aInhba, primary screen, biochemical, small-molecule microarray, 635/667 nm fluorescence (AID 1148); settings: higher = more signal;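 also: score merges 667nm spot fluorescence with signal-to-noise for antibody binding to printed compounds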
# Torsin-1A (Homo sapiens) [17] = target: Torsin-1A (Homo sapiens) (UniProt O14656); assay: torsin A binders from cell lysate, primary screen, small-molecule microarray, wild-type, 635/667 nm (AID 1149); settings: COS7 hTOR1A-WT lysate, 635 nm fluorescence, higher = more signal
# Torsin-1A (Homo sapiens) [18] = target: Torsin-1A (Homo sapiens) (UniProt O14656); assay: small-molecule binders of mutant TOR1A in lysate, primary screen, cell lysate, small-molecule microarray, COS7 lysate, 635/667 nm fluorescence (AID 1150); settings: COS7 hTOR1A mutant lysate, 635 nm fluorescence, higher = more signal;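 also: score pools 667 nm emission and signal to noise measuring lysate protein binding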
# [19] = tested on: Sonic hedgehog protein (Shh); assay: small-molecule binders of Shh protein, primary screen, biochemical, small-molecule microarray, 635/667 nm fluorescence (AID 1151); settings: small-molecule microarray binding, 635 nm fluorescence; higher = more signal;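 also: Shh protein binding to compounds spotted on small-molecule microarray slides; score combines spot fluorescence intensity with signal-to-noise across triplicate slides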
# Fibroblast growth factor 2 (Homo sapiens), sequence (P09038 whole entry, looked up): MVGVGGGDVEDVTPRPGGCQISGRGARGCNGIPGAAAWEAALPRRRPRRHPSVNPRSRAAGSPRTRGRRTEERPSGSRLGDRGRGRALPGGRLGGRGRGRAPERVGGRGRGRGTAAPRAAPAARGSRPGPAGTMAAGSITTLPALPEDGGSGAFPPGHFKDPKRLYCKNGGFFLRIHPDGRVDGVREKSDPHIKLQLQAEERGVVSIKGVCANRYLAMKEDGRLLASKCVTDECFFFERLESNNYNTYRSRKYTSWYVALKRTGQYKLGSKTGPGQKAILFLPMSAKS
# Focal adhesion kinase 1 (Homo sapiens), sequence (Q05397 whole entry, looked up): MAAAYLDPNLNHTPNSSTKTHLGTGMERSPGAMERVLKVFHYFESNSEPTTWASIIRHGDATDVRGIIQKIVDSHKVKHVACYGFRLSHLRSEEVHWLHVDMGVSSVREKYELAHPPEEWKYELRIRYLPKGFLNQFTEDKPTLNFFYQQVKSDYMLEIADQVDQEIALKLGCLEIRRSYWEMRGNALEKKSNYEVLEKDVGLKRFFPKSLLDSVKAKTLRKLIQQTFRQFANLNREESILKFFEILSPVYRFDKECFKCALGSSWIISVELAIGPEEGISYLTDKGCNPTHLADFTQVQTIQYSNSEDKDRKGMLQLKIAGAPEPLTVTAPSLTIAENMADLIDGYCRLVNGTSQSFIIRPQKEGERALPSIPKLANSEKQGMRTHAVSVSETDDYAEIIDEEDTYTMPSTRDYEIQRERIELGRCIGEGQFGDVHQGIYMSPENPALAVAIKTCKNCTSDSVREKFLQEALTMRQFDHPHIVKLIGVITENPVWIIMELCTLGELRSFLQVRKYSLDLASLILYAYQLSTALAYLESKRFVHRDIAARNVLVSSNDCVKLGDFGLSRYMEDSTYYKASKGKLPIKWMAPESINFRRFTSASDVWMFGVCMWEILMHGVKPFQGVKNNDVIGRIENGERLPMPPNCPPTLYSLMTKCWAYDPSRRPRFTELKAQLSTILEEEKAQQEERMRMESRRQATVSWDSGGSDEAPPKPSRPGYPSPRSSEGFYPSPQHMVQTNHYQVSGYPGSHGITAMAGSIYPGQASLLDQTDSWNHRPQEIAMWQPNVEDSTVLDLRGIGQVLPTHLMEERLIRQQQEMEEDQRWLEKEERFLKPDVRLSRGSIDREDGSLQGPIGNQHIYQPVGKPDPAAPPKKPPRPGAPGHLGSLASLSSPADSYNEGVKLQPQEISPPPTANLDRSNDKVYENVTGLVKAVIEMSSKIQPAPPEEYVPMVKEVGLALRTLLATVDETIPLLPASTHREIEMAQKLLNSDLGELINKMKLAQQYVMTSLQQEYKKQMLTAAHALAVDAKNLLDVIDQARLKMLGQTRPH
# Streptavidin (Streptomyces avidinii), sequence (P22629 whole entry, looked up): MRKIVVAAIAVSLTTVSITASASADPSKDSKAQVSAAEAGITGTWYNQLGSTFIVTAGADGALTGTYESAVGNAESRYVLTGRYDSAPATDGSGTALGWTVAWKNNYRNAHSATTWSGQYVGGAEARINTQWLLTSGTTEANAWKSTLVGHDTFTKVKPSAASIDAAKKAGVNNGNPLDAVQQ
# Torsin-1A (Homo sapiens), sequence (O14656 whole entry, looked up): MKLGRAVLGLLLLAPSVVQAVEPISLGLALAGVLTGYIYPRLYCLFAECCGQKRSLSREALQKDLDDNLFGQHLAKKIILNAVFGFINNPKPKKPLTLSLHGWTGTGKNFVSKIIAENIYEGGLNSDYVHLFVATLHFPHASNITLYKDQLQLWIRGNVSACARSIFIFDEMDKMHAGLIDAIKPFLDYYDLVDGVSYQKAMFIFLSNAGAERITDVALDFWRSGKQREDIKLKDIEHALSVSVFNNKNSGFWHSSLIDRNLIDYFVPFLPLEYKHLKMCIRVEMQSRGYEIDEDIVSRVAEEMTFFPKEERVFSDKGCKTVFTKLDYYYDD
# Luciferin 4-monooxygenase (Photinus pyralis), sequence (P08659 whole entry, looked up): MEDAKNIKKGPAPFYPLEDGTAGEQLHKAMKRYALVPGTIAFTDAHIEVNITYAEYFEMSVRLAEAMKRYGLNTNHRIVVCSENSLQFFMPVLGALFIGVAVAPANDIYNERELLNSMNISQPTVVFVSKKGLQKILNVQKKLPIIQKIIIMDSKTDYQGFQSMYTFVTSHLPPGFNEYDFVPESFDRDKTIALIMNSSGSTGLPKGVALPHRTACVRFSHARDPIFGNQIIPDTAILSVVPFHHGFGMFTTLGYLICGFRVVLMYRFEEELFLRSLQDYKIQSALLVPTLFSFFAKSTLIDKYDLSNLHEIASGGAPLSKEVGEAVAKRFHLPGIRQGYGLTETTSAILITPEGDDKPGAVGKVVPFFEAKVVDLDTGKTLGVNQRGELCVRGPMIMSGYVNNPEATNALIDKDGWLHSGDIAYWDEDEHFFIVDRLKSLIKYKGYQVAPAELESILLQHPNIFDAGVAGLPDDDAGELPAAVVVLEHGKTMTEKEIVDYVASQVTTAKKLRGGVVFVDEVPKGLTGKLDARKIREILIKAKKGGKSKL
# Follistatin (Homo sapiens), sequence (P19883 whole entry, looked up): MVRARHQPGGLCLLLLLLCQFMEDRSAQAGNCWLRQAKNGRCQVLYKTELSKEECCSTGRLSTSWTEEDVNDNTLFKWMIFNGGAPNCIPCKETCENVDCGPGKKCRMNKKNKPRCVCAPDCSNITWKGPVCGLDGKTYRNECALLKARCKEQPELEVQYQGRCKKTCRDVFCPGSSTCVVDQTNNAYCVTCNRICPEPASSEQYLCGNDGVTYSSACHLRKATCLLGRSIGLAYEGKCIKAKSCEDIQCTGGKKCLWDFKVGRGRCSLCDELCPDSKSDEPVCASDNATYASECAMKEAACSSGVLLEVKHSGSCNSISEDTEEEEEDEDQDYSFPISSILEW
SMILES,composite z-score [1],composite z-score [2],composite z-score [3],composite z-score [4],composite z-score [5],composite z-score [6],z-score [7],composite z-score (Lefty1),composite z-score [8],z-score [9],composite z-score [10],z-score [11],z-score [12],z-score [13],z-score [14],composite z-score [15],composite z-score [16],composite z-score (Torsin-1A (Homo sapiens) [17]),composite z-score (Torsin-1A (Homo sapiens) [18]),composite z-score [19]
COc1ccc(C#Cc2ccc3c(c2)[C@]2(C(=O)N3)[C@H](C(=O)N3CCCCCCC3)[C@H]3C(=O)O[C@H](c4ccccc4)[C@H](c4ccccc4)N3[C@@H]2c2ccc(O)cc2)cc1,1.21,1.21,0.127,0.729,1.31,0.709,-0.316,0.942,0.983,0.103 (inactive),0.696,-0.71 (inactive),-0.768 (inactive),0.0653 (inactive),-0.202 (inactive),0.627,0.939,0.589,1.42,1.6
CN(C)C(=O)[C@@]1(Cc2ccccc2)COC(c2ccc(OCCCO)cc2)=N1,0.468,0.672,0.292,0.414,-0.13,-0.0827,1.18,-1.51,0.298,-2.68 (inactive),-0.243,-2.58 (inactive),0.59 (inactive),1.74 (inactive),-1.3 (inactive),0.142,-0.661,0.0565,-0.22,-0.618
COC(=O)[C@@]1(Cc2ccccc2)[C@H]2c3cc(C(=O)N(C)C)n(CCn4cc([N+](=O)[O-])nc4C)c3C[C@H]2CN1C(=O)c1ccccc1,0.735,0.858,1.39,0.989,0.387,-0.163,-0.22,0.216,1.1,-0.0637 (inactive),0.192,-0.65 (inactive),0.331 (inactive),-0.379 (inactive),1.45 (inactive),0.287,-0.147,0.614,0.464,0.383
COCCOC(=O)N1C(=O)[C@@]2(c3cc(C#CCCO)ccc31)[C@H](C(=O)N1CCCCCCC1)[C@H]1C(=O)O[C@H](c3ccccc3)[C@H](c3ccccc3)N1[C@@H]2c1ccccc1OCCO,0.573,1.19,0.686,0.885,1.45,0.819,-0.971,1.41,1.25,-1.29 (inactive),0.985,-2.07 (inactive),0.893 (inactive),0.0655 (inactive),-0.823 (inactive),2.6,1.3,1.22,1.62,1.68
COc1cc(NN2C(C(O)c3ccccc3)C=CC3C(=O)N(C)C(=O)C32)cc(OC)c1OC (stereo not given),0.981,1.19,0.681,0.959,0.756,0.216,-0.109,0.229,1.23,-1.69 (inactive),0.107,-2.51 (inactive),-0.426 (inactive),0.0603 (inactive),-0.126 (inactive),0.194,0.0184,-0.0091,0.576,0.36
CCC(CC)C(O)C1C=CC2C(=O)N(c3ccccc3)C(=O)C2N1Nc1ccc([N+](=O)[O-])cc1 (stereo not given),0.838,1.23,1.19,0.895,0.081,-0.348,-1.38,0.138,1.11,1.14 (inactive),0.205,0.0373 (inactive),-0.639 (inactive),-0.62 (inactive),-0.68 (inactive),0.754,0.124,0.273,0.427,0.179
COC(=O)[C@@]1(Cc2ccc(OC)cc2)[C@H]2c3cc(C(=O)N4CCCC4)n(Cc4cc(C)n(C)n4)c3C[C@H]2CN1C(=O)c1ccccc1,1.58,1.17,2.74,1.05,-0.326,-0.622,1.16,-0.801,1.33,0.769 (inactive),0.973,-0.434 (inactive),0.463 (inactive),-0.375 (inactive),0.543 (inactive),1.92,0.605,0.544,0.24,-0.319
COc1ccc(CCNC(=O)[C@@]2(Cc3ccccc3I)c3ccccc3C(=O)N(Cc3ccccc3Cl)[C@H]2c2ccc(CO)cc2)cc1,0.0199,0.899,0.196,0.0632,0.0376,0.0031,0.311,-0.321,0.0638,-0.0513 (inactive),0.0402,-2.74 (inactive),-0.144 (inactive),0.0387 (inactive),0.752 (inactive),-0.555,0.502,-0.36,0.397,0.527
C=CCNC(=O)[C@@H]1[C@H]2C(=O)O[C@H](c3ccccc3)[C@H](c3ccccc3)N2[C@H](c2ccc(O)cc2)[C@@]12C(=O)Nc1ccc(C#CCC(C(=O)OC)C(=O)OC)cc12,-0.414,1.2,0.267,0.0847,1.24,0.464,-1.22,0.147,0.0307,-0.108 (inactive),0.0513,-5.09 (inactive),-1.02 (inactive),-0.608 (inactive),-0.746 (inactive),0.138,-0.018,0.131,1.76,0.8
NC(=O)NCC#Cc1ccc2c(c1)[C@]1(C(=O)N2)[C@H](C(=O)N2CCN(c3ncccn3)CC2)[C@H]2C(=O)O[C@H](c3ccccc3)[C@H](c3ccccc3)N2[C@@H]1c1ccc(OCCO)cc1,0.0543,0.805,0.0827,0.717,1.33,0.517,-1.18,0.406,0.276,-0.437 (inactive),0.388,0.0749 (inactive),-0.534 (inactive),-0.231 (inactive),0.156 (inactive),0.644,0.0391,0.237,0.875,0.963
